From the supplement of paper PMC3334620
Over roughly 33,000 sequences, “E-score (-0.5 to 0.5)” has its median near -0.016; the highest 2% begin near 0.3. The full list was thinned out, with the highest values kept by preference.

Target: T1, Yer184c (UniProt P39961)
T1 sequence: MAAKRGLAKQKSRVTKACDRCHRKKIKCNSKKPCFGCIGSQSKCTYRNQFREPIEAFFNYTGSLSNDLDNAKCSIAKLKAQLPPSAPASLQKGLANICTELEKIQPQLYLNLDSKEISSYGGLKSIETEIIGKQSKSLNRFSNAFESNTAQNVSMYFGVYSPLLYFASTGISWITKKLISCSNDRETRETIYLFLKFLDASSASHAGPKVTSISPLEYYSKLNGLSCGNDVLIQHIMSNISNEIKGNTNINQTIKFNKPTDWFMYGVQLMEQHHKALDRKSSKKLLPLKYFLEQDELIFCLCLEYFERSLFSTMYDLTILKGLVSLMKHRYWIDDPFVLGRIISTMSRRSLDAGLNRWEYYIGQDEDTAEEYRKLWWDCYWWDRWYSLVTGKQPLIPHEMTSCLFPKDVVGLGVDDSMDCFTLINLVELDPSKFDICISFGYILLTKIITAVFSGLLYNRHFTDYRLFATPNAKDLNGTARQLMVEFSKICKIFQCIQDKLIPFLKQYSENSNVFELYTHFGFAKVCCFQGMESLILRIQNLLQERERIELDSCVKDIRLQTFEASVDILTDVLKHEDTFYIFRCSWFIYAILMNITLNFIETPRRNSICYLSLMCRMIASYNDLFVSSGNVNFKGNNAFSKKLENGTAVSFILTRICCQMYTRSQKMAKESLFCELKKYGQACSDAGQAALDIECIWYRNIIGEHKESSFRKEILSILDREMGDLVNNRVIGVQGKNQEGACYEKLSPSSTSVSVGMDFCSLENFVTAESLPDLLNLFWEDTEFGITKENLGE
Test: PBM E-score (8-mer binding enrichment) (E-score (-0.5 to 0.5)); higher = stronger / more preferred TF binding
Settings: protein concentration: 100 nM; construct: GST-full length
Method in brief: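 Using PURExpress in vitro transcription/translation, GST-tagged yeast transcription factors were made in full-length or DNA-binding-domain form. These were applied at about 100-200 nM to double-stranded universal all-10-mer Agilent arrays, and bound protein was detected with fluorescent anti-GST. Scans were normalised with masliner before the Universal PBM Analysis Suite assigned E-scores to ungapped eight-base words pooled with their reverse complements.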

Sequence | PBM E-score
ATTTTCCA | 0.178
ATATTGCG | -0.0525
CGGATGGA | 0.207
ATGCCGGA | 0.36
CGGGCCCG | 0.351
ACGGACAA | 0.27
TAACCGGA | 0.279
CGGCTCAA | 0.314
CATCCGCC | 0.0602
ATATAAAT | 0.305
CACTTCTG | -0.207
CCATACCA | -0.145
CCAGCCGA | 0.205
AGTATAAA | 0.365
CCGTGCCG | 0.312
GGGCGGAA | 0.0682
TCTCGGCA | 0.35
ATTTCTTA | 0.216
AGCTTGGA | -0.226
CGGATGAA | 0.351
ATATGGTG | -0.0255
AGAGTGGC | -0.217

Sequence | PBM E-score
CATGAGGG | -0.212
GTCGGAGA | 0.158
AGTTACCA | 0.0704
GTTCGGCA | 0.368
ATATGAAT | 0.156
ACGGCCCA | -0.0167
AAACCGGG | 0.0839
AGGCTTAC | -0.0812
AGTCGGAC | 0.0344
GGGTTAAA | -0.0167
GGGAAATA | 0.0562
CGGATAAC | 0.34
CCGGACAG | 0.324
AATTCCGA | 0.389
AACCGAGA | 0.229
ACCCAACC | -0.191
AACTCGGC | 0.273
TTAGGCAA | -0.168
GACTGCCC | -0.309
TCGGACAA | 0.378
TGCCGCAA | 0.135
CCGGCGGC | 0.291

Sequence | PBM E-score
CACGGGGC | -0.0464
AGCTCCGC | 0.127
GCTCGGAA | 0.334
AGAGCTTA | 0.0135
GACGGCCA | -0.117
AGGAAATA | 0.249
ACCTCGGC | 0.238
AACCTAAG | -0.181
GCGAATGA | 0.149
AGAGCTCA | -0.142
GTAAGGCA | -0.206
CAACCGAC | 0.238
AGGCTCAG | -0.163
ATATTATG | 0.261
CAGCCGGG | 0.127
TGACTACA | -0.022
CAGGAACC | -0.147
GCCGCGAA | -0.0654
CAAATAGC | 0.0894
ACGTCAAG | -0.124
TCCGGCAA | 0.339
ATCCACTC | -0.00405

Sequence | PBM E-score
AATGTTCT | 0.0086
CCAAAGCG | -0.0768
GATCTGTA | -0.0435
CCGGTTTC | 0.244
CCCGAAGA | 0.105
CGCCTAAC | -0.0428
CCGGCGCA | 0.277
AACATTCG | 0.00818
TCTCCCAA | 0.0611
AAGGCTAT | -0.0663
ATAAGATC | -0.0275
CGCGCACA | 0.112
CCCCGAAC | -0.00623
CAGGAACA | -0.0366
CCACAAGA | 0.0207
CCCCAGGA | -0.372
CACGGAAA | 0.345
GTCACTTA | 0.122
CCAAGGTC | -0.16
CTGGGCGA | -0.206
GCGGCACA | 0.129
ATACCGGA | 0.237

Sequence | PBM E-score
CATCCGAA | 0.338
GGCCATAA | -0.102
ATTGTCCA | 0.143
AATGTCCG | 0.283
TCCCGGAA | 0.391
ATCCGGGG | 0.262
CCTCGGAA | 0.28
GGTCCGCA | 0.151
ATATATCG | 0.312
ACCGAACC | 0.0575
TACTCCGA | 0.262
AGCCGGAA | 0.423
AACACCGG | 0.37
AGGACAAC | 0.0373
CCTCAGCG | 0.0964
AATAGTGT | 0.267
CGGAAAAA | 0.394
CCGGCAAC | 0.293
GCCGGCAC | 0.422
CTGCCGTC | -0.066
CGTATAAC | 0.106
AACCGACT | 0.0723
